# Assay outcomes deposited in PubChem BioAssay by several laboratories.
# The list is not random: actives were taken first. Their share in the collection is about 4.9%.
# PP5 primary: inhibitors of human protein phosphatase 5 (PP5); purified PP5c, OMFP substrate fluorescence; inhibition, % at 6.7 µM; 0.18% of 320,000 active; P53041;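 active = inhibition above the campaign's mean inhibition across all tested compounds plus 3 SD, cut at about 9.5% in these data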;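 also: 0% = DMSO only and 100% = 100 µM cantharidin control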
# Calb FLC: affects C. albicans growth with fluconazole; AID 1979; 0.57% of 300,000 active; C. albicans CaCi-2 (fluconazole-resistant clinical isolate) + fluconazole, Alamar Blue growth, 48 h; growth inhibition, % (no concentration beside the values);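 active = growth inhibition above about 58% in most replicates, limit read from the data, passing the limit was not always enough; inconclusive = exactly half the replicates above a set limit; inactive = most replicates below a set limit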;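 also: all wells also contain fluconazole at 8 µg/ml as a sub-toxic cotreatment; 0% = median of DMSO wells and 100% = median of geldanamycin control wells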
# CSC inhib: cancer stem cell inhibition. cancer stem cell-like cells viability, luminescence. inhibition, % at 7.5 µM. 1.1% of 300,000 active; in the data active = inhibition above about 75%; inconclusive = no clear call, values can overlap the other calls; tested in HMLE shEcad cells
# Beta cell apopt: beta cell apoptosis inhibition. AID 435005. protection from apoptosis, % (no concentration beside the values). 0.8% of 300,000 active. INS-1E cytokine-induced death, ATP luminescence, 48 h; percent of positive-control rescue, neutral wells zero;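 active = Every replicate reaches about 75%, or at least half do and their mean reaches it too, limit read from the data; inconclusive = At least half of replicates reach the limit but their mean does not; inactive = Under half of replicates reach the limit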;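 also: 0% = cytokine-treated negative control wells and 100% = positive control rescue; higher means more ATP so stronger rescue from cytokine killing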
# Mdm2 MdmX PPI: disrupts the human Mdm2-MdmX interaction; O15151+Q00987; SaOS-2 split-luciferase Mdm2/MdmX complementation, luminescence; inhibition, % at 8 µM; 3% of 330,000 active;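 active = inhibition of at least 50% at 8 µM in the primary screen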
# PP1 counter: blocks human PP1-alpha phosphatase, a PP5 counter-screen; P62136; purified PP1alpha, OMFP fluorescence; inhibition, % at 6.7 µM; 0.9% of 320,000 active; AID 2235;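 active = inhibition above the mean inhibition of all tested compounds plus 3 SD, computed separately for each screening campaign, cut at about 15% in these data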
# Mdm2 MdmX conf: confirmation of human Mdm2/MdmX interaction inhibitors | shares compounds with Mdm2 MdmX PPI | Mdm2-MdmX binding, luminescent assay | inhibition, % at 8 µM | 55% of 10,000 active | AID 489028; in the data active = inhibition above about 40%
# FLuc counter: inhibits full-length luciferase, flagging false Mdm2/MdmX hits | shares compounds with Mdm2 MdmX PPI | SaOS-2 full-length luciferase counterscreen, luminescence | inhibition, % at 8 µM | 77% of 6,200 active | AID 504607;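 active = mean inhibition at 8 µM reaching about 37%, which flags the compound as non-specific, limit read from the data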;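 also: p53-null SaOS-2 cells with luciferase driven by a doxycycline-inducible promoter; compound on cells about two nights before reading with doxycycline added after day one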
# An asterisk follows results filed as active; ? = inconclusive; . = no result shown.
SMILES,PP5 primary,Calb FLC,CSC inhib,Beta cell apopt,Mdm2 MdmX PPI,PP1 counter,Mdm2 MdmX conf,FLuc counter
CCCCn1c(=O)[nH]c(=O)c2c1nc(-c1ccc(-c3ccc(F)cc3)o1)n2C,5,6,-19,-4,74*,-2,10,.
N=c1n(CC(=O)c2ccc(Br)s2)c2ccccc2n1Cc1ccccc1,-1,3,25,26,97*,11,62*,53*
CCOC(=O)Cn1c(-c2ccc(OC)cc2)c(-c2ccc(OC)cc2)nnc1=O,2,13,-11,-5,4,-3,.,.
O=C(Nc1nc(-c2ccccc2)c(-c2ccccc2)s1)c1ccc(S(=O)(=O)N2CCCC2)cc1,0,-12,-4,6,59*,-2,-3,.
Cc1ccccc1-n1c(SCC(=O)Nc2ccccc2Cl)nc2n[nH]c(C)c2c1=N,0,22,16,1,66*,-4,12,.
COC(=O)C1=C(C)N(Cc2ccccc2)C(=NCc2cc(OC)c(OC)c(OC)c2)N[C@H]1c1cccc(F)c1,2,-5,-2,-4,62*,0,22,.
CN(C)C1CCN(C(=O)c2cccc(OC3CCN(S(=O)(=O)N(C)C)CC3)c2)C1 (stereo not drawn),.,-21,-6,-1,12,.,.,.
Cn1c(=O)[nH]c2c(Cl)nccc21,-1,-1,-18,-10,17,0,.,.
Cc1cnn(-c2cc(N/N=C/c3ccccc3F)ncn2)c1,-2,-1,-7,-3,64*,1,24,.
CSCc1ccc(C(=O)N2CCC(N3CCC(C(=O)NC(C)C)CC3)CC2)o1,3,-4,1,-3,6,2,.,.
O=C(c1ccccc1O)N1N=C(c2ccccc2)CC1(O)C(F)(F)F (stereo not drawn),2,-4,47,22,-30,0,.,.
CC(=O)Oc1ccc(C(=O)Nc2cccc(C(=O)c3cccc(NC(=O)c4ccc(OC(C)=O)cc4)c3)c2)cc1,0,29,27,3,79*,15*,37,86*
Cc1ccc(/C=C/C(=O)c2ccccc(=O)c2O)c(C)c1,-5,92*,2,70,67*,11,61*,19
COc1ccc2c(Cn3cnc4cc([N+](=O)[O-])ccc4c3=O)cc(=O)oc2c1,3,0,65,2,60*,4,73*,20
CCC1CCCCN1S(=O)(=O)c1ccc(C(=O)Nc2nnc(-c3ccccc3Cl)o2)cc1 (stereo not drawn),2,11,.,13,63*,5,16,.
O=S(=O)(N(Cc1ccccc1)[C@H](CO)Cc1ccccc1)N(Cc1ccccc1)[C@H](CO)Cc1ccccc1,.,.,.,0,36,.,.,.
COc1ccc(S(=O)(=O)Nc2ccc3c(c2)C(=O)N([C@H](C)CO)C[C@H](C)[C@@H](CN(C)S(=O)(=O)c2ccc(F)cc2)O3)cc1,.,.,-15,0,-29,.,.,.
Cc1nnc2c3ccccc3c(-c3cccs3)nn12,-4,-25,-5,-7,54*,-2,35,53*
COc1ccc(-c2cc(-c3cccs3)c(C#N)c(SCC(=O)NCc3ccccc3)n2)cc1,-2,-6,5,19,61*,-4,12,.
CC1Cc2ccccc2N1C(=O)c1cc2c(=O)n3ccccc3nc2n1C (stereo not drawn),1,34,18,0,53*,2,10,.
O=C(COC(=O)c1ccc(O)cc1)Nc1ccc(S(=O)(=O)N2CCCC2)cc1,.,.,-15,-1,-15,.,.,.
CC1(C)Cc2c(ccc3ccccc23)C(=O)N1,-2,29,-12,.,52*,0,54*,55*
CC(C)(C)c1ccc(C(=O)O/N=C(\N)c2ccccc2)cc1,-4,-4,0,1,97*,-3,88*,23
O=C(CCN1C(=O)C2CCCCC2C1=O)N1CCN(S(=O)(=O)c2cccc(F)c2)CC1 (stereo not drawn),0,-4,-9,2,7,-5,.,.
CC(=O)OC[C@]12CC[C@H]3[C@@](C)(CC[C@H]4C(C)(C)CCC[C@]34C)[C@@H]1C[C@H](C1=CC(=O)O[C@@H]1OC(C)=O)O2,.,.,132*,2,63*,.,-12,.
SMILES,PP5 primary,Calb FLC,CSC inhib,Beta cell apopt,Mdm2 MdmX PPI,PP1 counter,Mdm2 MdmX conf,FLuc counter
O=C(NCc1cccnc1)c1ccc(-c2ccc(Cl)cc2)o1,3,9,13,-5,3,1,.,.
Cc1ccc(NC(=O)CN(C)C(=O)C2CC(=O)N(Cc3ccccc3)C2)cc1 (stereo not drawn),0,-2,.,-5,2,0,.,.
C[C@@H]1CN([C@H](C)CO)C(=O)c2cccc(NC(=O)Nc3ccc(C(F)(F)F)cc3)c2O[C@H]1CN(C)S(=O)(=O)c1cccs1,.,.,.,4,57*,.,41*,73*
CCN(Cc1ccccc1)S(=O)(=O)c1ccc(C(=O)N(CCCN(C)C)c2nc3cc4c(cc3s2)OCCO4)cc1,3,-9,-1,.,78*,11,38,77*
N/C(=N\OC(=O)c1cc([N+](=O)[O-])ccc1Cl)c1ccccn1,1,10,-6,-6,35,0,.,.
Cc1cc(C(=O)COC(=O)c2cccnc2Cl)c(C)n1-c1c(C)n(C)n(-c2ccccc2)c1=O,-1,-5,5,6,5,-2,.,.
O=C(c1ccc(S(=O)(=O)Cc2ccccc2Cl)c([N+](=O)[O-])c1)N1CCOCC1,6,5,11,-44,51*,1,42*,49*
COc1ccc(C(CNC(=O)c2oc3cc(C)c(Cl)cc3c2C)N2CCCCC2)cc1 (stereo not drawn),0,-4,11,-3,82*,0,36,.
O=[N+]([O-])c1cc(S(=O)(=O)NCCN2CCOCC2)ccc1Sc1nnnn1-c1ccccc1,2,3,55,-15,66*,0,50*,20
CCOC(=O)c1sc2nc(CSc3ccccc3Cl)[nH]c(=O)c2c1C,0,3,5,2,52*,-2,-2,.
O=C(Nc1cccc2[nH]ncc12)c1ccc(F)cc1,2,-4,-14,-15,60*,-1,74*,25
COc1ccc2c(c1)[nH]c(=O)c1sc3ccccc3c12,2,6,-4,22,60*,0,19,.
COc1cc(/C=C2\SC(=Nc3ccc(O)cc3)NC2=O)cc(OC)c1OC,-1,1,60,11,52*,-5,65*,28
COC(=O)[C@@]1(Cc2ccc(OC)cc2)[C@@H]2[C@@H](CC(=O)[C@H]2CC(=O)C(=O)N(C)C)CN1C(=O)c1ccccc1,3,11,1,-6,9,-3,.,.
COc1ccc(/C=C/C(=O)c2ccc3c(c2)OCO3)cc1OC,3,.,19,-10,20,0,.,.
Cc1cccc(C2(c3cccc(C)c3)CC2C(=O)Nc2ccc([N+](=O)[O-])cc2O)c1 (stereo not drawn),0,39,.,.,90*,11,94*,51*
COc1ccc(NS(=O)(=O)c2cc(NC(=O)c3cc(F)c(F)cc3Cl)ccc2N2CCOCC2)cc1,.,.,-4,13,51*,.,12,.
CCn1ncc(C2=NOC(C(=O)NCc3ccc(OC)cc3)C2)c1C (stereo not drawn),0,4,.,-3,.,-2,.,.
